Results reported in PubChem BioAssay AID1508625 (Wald Lab, School of Medicine, Case Western Reserve …, 2021).

Test: small molecules boosting NK-mediated OVCAR3 lysis – imaging, primary NK cells, calcein-AM imaging, primary screen (AID 1508625);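 further: compound given to NK cells 16 h before adding targets at 1.5 to 1 ratio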;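 on z-score: more negative robust z means stronger NK killing of tumor cells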
Details: OVCAR3 lysis by primary NK cells, at 5 µM; z-score: measured here: robust Z-score, single-point normalisation

Structure (SMILES) | z-score | corrected activity, negative = more killing
COc1cccc(C(=O)N2CCN(C(=O)c3ccccc3OC)CC2)c1 | -1.15 | -2.57%
COCCNC(=O)c1c[nH]c2ccc(S(=O)(=O)Nc3ccc4c(c3)OCCO4)cc2c1=O | -1.29 | -5.25%
COc1ccccc1NC(=O)c1ccccc1NC(=O)c1ccc(F)cc1 | -1.45 | -2.61%
C#CCOc1ccc2c(c1)c(C(C)=O)c(C)n2-c1ccc(OCC)cc1 | -0.66 | -1.52%
O=C(CCCN1C(=O)c2cccc3cccc(c23)C1=O)NCCO | -0.651 | -1.75%
Cc1ccc(OCCNC2CCCC2)c(C)c1 | 0.0921 | 0.166%
CCOc1ccc2nc(NC(=O)CCC(=O)OCC(F)(F)F)sc2c1 | -1.41 | -3.74%
CCOc1ccc(NC(=O)Cn2c(=O)n(CCc3ccccc3)c(=O)c3c4c(sc32)CCCC4)cc1 | -2.36 | -8.33%
Cn1c2ccccc2n2c(SCC(=O)O)nnc12 | -2.01 | -4.88%
COc1ccc(OC)c(NC(=O)c2cc3c(=O)n4ccccc4nc3s2)c1 | -1.95 | -6.86%
CCCCNCCCOc1cccc(Br)c1 | -0.168 | -0.452%
Cc1cc(Br)ccc1NC(=O)CCNC(=O)Cn1cnc2sc3c(c2c1=O)CCCC3 | -0.0893 | -0.281%
CC(=O)c1cccc(NC(=O)C2CCN(C(=O)c3ccc(F)cc3)CC2)c1 | -1.22 | -3.29%
C=CCn1c(=S)[nH]c2cc(C(=O)Nc3cccc(C(F)(F)F)c3)ccc2c1=O | -1.91 | -6.01%
Cc1ccc(-n2c(C)cc(C(=S)N3CCOCC3)c2C)cc1Cl | -1.54 | -4.03%
COc1ccc(-c2ccc3c(N)c(C(=O)NCCc4ccc(Cl)cc4)sc3n2)cc1 | -0.492 | -1.65%
